# Bioassay records: PubChem BioAssay, National Center for Advancing Translational Sciences (NCATS)
# GLA inh pH 4.5 = alpha-galactosidase A (human) inhibition, pH 4.5; 230,000 tested, under 10 active; P06280; purified enzyme, 4-MU-alpha-Gal fluorescence, pH 4.5; activity change, negative = inhibition, % at 105 µM;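 also: 0% = full activity with enzyme and -100% = basal without enzyme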
# HPGD block = blocks human HPGD enzyme activity | AID 894 | Potency, µM, for the others: top-dose activity change, negative = inhibition, hits mostly inhibitors | purified HPGD, NADH fluorescence kinetic, PGE2 substrate | 150,000 tested, 4.3% active | P15428; active = well fitted inhibition curve with a large enough effect, not every such curve was filed as active; inconclusive = small, poorly fitted or top-dose-only effect, or another doubt; inactive = no such curve, though single readings can be large or run the other way; also: potency is read from the fitted curve at half-maximal effect
#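 NADH formation kinetics: reaction with 30 uM PGE2 and 1 mM NAD+ (final), 20 nM enzyme, Tris-HCl pH 8 with Tween 20, after 15 min compound preincubation at room temperature. Fluorescence change, last versus first of five reads.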
# 12-hLO inh = inhibitors of human 12-lipoxygenase (ALOX12). P18054. purified 12-hLO, xylenol orange hydroperoxide absorbance. Potency, µM (top dose mostly 57.1 µM), without a hit: at the top dose activity change, negative = inhibition, hits mostly inhibitors. 150,000 tested, 0.12% active. AID 1452; also: potency is read from the fitted curve at half-maximal effect; nearly all actives have a fitted effect of over 55% in size
#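 150 nM 12hLO, 25 mM Hepes pH 7.0 + 0.01% Triton X-100; cpd preinc 15 min RT; 40 uM arachidonic acid, 30 min RT; Fe-XO 30 min; A573/A405 ratio as read-out.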
# GLA spleen mod = inhibitors or activators of human alpha-galactosidase in spleen homogenate; human spleen homogenate, 4MU-alpha-Gal fluorescence, 40 min; 240,000 tested, 0.008% active; P06280; Potency, µM (doses to about 80 µM), inactives show at the top dose activity change, negative = inhibition, most hits filed as inhibitors;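 also: potency is read from the fitted curve at half-maximal effect; 0% = enzyme with vehicle and -100% = no enzyme basal signal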
#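 qHTS titration in buffer at pH 5.0. Alpha-galactosidase activity in spleen homogenate was measured via 4-methylumbelliferone release from 1 mM fluorogenic substrate after 40 min at 37C and a pH 10 stop. AC50 came from Hill fits of control-normalized data.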
# PNC assembly inh = inhibitors of perinucleolar compartment assembly; PC3M PTB-GFP, PNC prevalence imaging, 16 h; hits give low values; 140,000 tested, 3.1% active; AID 2417; activity change (PNC), negative = inhibition, % at 10 µM;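 active = readout at or below -70, meaning at least 70% loss of cells showing the perinucleolar compartment, a nuclear body marking cancer cells; inconclusive = readout between -30 and a set limit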;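 also: plate controls were DMSO wells for no effect and camptothecin positive control wells for full effect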
#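 Read-out is percentage of cells bearing a perinucleolar compartment, from automated 20x imaging of fixed, Hoechst-stained PC3M PTB-GFP cells. Cells were seeded 4 h, then exposed 16 h to compound (23 nl of library stock) in duplicate plates.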
# ALDH1A1 inh = ALDH1A1 (human) enzyme inhibition; 220,000 tested, 7.3% active; Potency, µM (highest dose often 75.3 µM), for inactives: at the top dose activity, negative = inhibition, actives largely listed as inhibitors; Purified ALDH1A1, NADH fluorescence, propionaldehyde substrate; active = well fitted inhibition curve with a large enough effect, not every such curve was filed as active; inconclusive = small, poorly fitted or top-dose-only effect, or another doubt; inactive = no such curve, though single readings can be large or run the other way;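 also: potency is read from the fitted curve at half-maximal effect; plate controls were no enzyme wells and a reference inhibitor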
# Target sequence (P00352 whole entry, looked up): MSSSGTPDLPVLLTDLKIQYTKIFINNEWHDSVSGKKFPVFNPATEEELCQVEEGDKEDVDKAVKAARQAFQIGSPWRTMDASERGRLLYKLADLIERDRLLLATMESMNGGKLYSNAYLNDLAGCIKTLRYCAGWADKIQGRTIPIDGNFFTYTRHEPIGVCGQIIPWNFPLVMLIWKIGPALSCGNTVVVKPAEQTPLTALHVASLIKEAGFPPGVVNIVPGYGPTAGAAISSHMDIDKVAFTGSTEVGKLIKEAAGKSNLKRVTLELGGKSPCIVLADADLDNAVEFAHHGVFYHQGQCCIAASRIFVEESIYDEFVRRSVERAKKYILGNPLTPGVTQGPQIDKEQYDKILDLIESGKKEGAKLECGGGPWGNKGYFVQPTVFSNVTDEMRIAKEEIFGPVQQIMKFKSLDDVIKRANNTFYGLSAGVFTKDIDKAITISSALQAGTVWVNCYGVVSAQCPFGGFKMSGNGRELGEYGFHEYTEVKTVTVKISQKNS
# * hit, by the source's call; u = inconclusive; x = not tested or not shown; [ ] = another dose, or the depositor's remark. Compounds with a hit are over-represented: about 10% of the library has one in this group of screens. Unless noted, calls follow the shape of the dose curve; as a rule, active = well fitted curve in the direction sought with a large enough effect; inconclusive = small, poorly fitted or top-dose-only effect, or another doubt; inactive = no such curve, though single readings can be large; an effect the other way counts as inactive or inconclusive. Unless noted, % is scaled to controls: 0 for no effect and ±100 for the full control effect.
SMILES,GLA inh pH 4.5,HPGD block,12-hLO inh,GLA spleen mod,PNC assembly inh,ALDH1A1 inh
O=C(COc1ccccc1-c1ccccc1)N/N=C/c1cccc2ccccc12,0,u,-5%,8%,u,u
O=C(N=Nc1ccc(NOC(=O)c2ccccc2Br)cc1)c1ccccc1O,-5,x,x,3%,x,22µM*
COc1cc(CC(=O)N/N=C/c2ccc([N+](=O)[O-])cc2)c([N+](=O)[O-])cc1OC,-8,-17%,-2%,3%,u,u
CSc1oc(-c2ccccc2)nc1S(=O)(=O)c1ccc(F)cc1,0,-12%,-4%,2%,48,-5%
O=C(O)C=C1C2CC3CC(C2)CC1C3,-2,5%,-5%,11%,-82*,-1%
O=C(O)c1ccccc1O[C@@H]1O[C@H](C(=O)O)[C@@H](O)[C@H](O)[C@H]1O,x,x,x,-6%,x,x
COc1ccccc1CNC(=O)c1ccoc1C,-7,-22%,1%,0%,22,u
CSC1=N/C(=C\c2c(F)cccc2Cl)C(=O)S1,16,4.5µM*,14%,-13%,59,-9%
CCCOC(=O)c1ccc(NC(=O)C2C3C=CC(O3)C2C(=O)O)cc1 (centres undefined),6,u,-19%,-2%,25,1.8µM*
CCOC(=O)c1c(NC(=O)CN2CCCc3ccccc32)sc(C(C)=O)c1C,-1,x,-3%,-17%,u,-11%
CCOC(=O)C1=C(N)Oc2ccc(Br)cc2C1C(C#N)C(=O)OCC (centres undefined),x,x,x,4%,x,16µM*
COCCn1c(=S)[nH]c2cc(OC)c(OC)cc2c1=O,-8,-9%,1%,2%,u,32µM*
CCn1c(CNC(C)=O)nnc1SCC(=O)c1ccc(Br)cc1,-1,u,-17%,-4%,8,15µM*
O=C(OC(C(=O)NCc1ccc2c(c1)OCO2)c1ccccc1F)c1ccco1 (centres undefined),-5,u,-20%,8%,13,1.6µM*
COC(=O)/C=C/c1cccc(N(Cc2ccc(-c3ccc(N(C)C)cc3)cc2)C(=O)C2CCCCC2)c1,x,x,x,7%,x,x
O=C(Nc1cc2nn(-c3ccccc3)nc2cc1Cl)c1ccco1,0,-32%,-10%,-2%,39,4%
Oc1c(Cl)cc(Cl)cc1C=Nc1cc(C(F)(F)F)ccc1N1CCc2ccccc2C1,-8,x,x,-5%,x,-3%
Clc1ccc(OCc2nn3c(C4CCCCC4)nnc3s2)cc1,-25,20µM*,-4%,-8%,-16,18µM*
O=C(CCl)NCc1cc(-c2ccc(Cl)cc2)no1,1,x,x,1%,x,22µM*
O=C(NCc1cccc(F)c1)C1CCN(C(=O)c2sccc2-n2cccc2)CC1,-11,x,x,-2%,x,5µM*
COc1ccc2c(c1)-c1nc(/N=C/c3cccc(OC)c3O)sc1CC2,6,-17%,-26%,5%,-23,11µM*
C(=N\c1nccs1)/c1c[nH]c2ccccc12,3,-9%,-7%,0%,11,13µM*
O=C(c1cccs1)N1CCCN(c2ncnc3scc(-c4ccccc4)c23)CC1,-7,x,x,-1%,x,u
O=C(O)c1cnc(-c2ccccc2)nc1Sc1ccc(Cl)cc1Cl,-5,-18%,1%,7%,14,-15%
COCCOC(=O)c1c(C)oc2ccc(OCc3ccccc3)cc12,-3,-7%,2%,-1%,-114*,4%
SMILES,GLA inh pH 4.5,HPGD block,12-hLO inh,GLA spleen mod,PNC assembly inh,ALDH1A1 inh
CC(N)CN (centres undefined),x,-10%,-1%,1%,x,u
CO[C@@H]1COC(=O)[C@@H](CCSC)NC(=O)C/C=C\[C@@H](C)COC(=O)[C@H](C)NC(=O)C/C=C\[C@H]1C,x,x,x,-7%[17.5 µM],x,3%[13.5 µM]
Cc1cc(C)c2c(=O)n(CC(=O)NC3CCCC3)sc2n1,-1,x,x,3%,x,x
CCSC1=N/C(=C\c2ccc(C(=O)O)cc2)C(=O)S1,2,-24%,-3%,-2%,-17,-8%
Cc1ccc(-c2csc(NC(=O)CSc3nnc4c(n3)[nH]c3ccccc34)n2)cc1,6,-14%,-3%,14%,-7,-3%
Cc1cc(C)nc(NC(=O)c2ccc(COc3ccccc3Cl)cc2)c1,-6,x,x,3%,x,6%
Cc1cc2cc(CCNC(=O)c3ccc(S(=O)(=O)N4CCOCC4)cc3)c(=O)[nH]c2cc1C,-10,-27%,-1%,-3%,u,u
COc1ccc(NCC(=O)N/N=C/C=C\c2ccccc2)cc1,-1,-22%,-5%,-1%,u,9.5µM*
O=C(CCNc1cccc(F)c1)c1cc2ccccc2o1,3,x,x,-3%,x,0.025µM*
Cc1ccc2cc(CCNC(=O)c3ccc(S(=O)(=O)N4CCCCC4)cc3)c(=O)[nH]c2c1,-3,x,x,4%,x,14µM*
CCC(Oc1nc2ccccc2nc1-c1ccccc1NC(C)=O)C(=O)c1ccccc1 (centres undefined),-2,-23%,0%,13%,6,-2%
COc1cc(-c2nc(S(=O)(=O)c3ccc(Cl)cc3)c(N3CCOCC3)o2)cc(OC)c1OC,0,-11%,4%,3%,67,1µM*
CCOC(=O)Cc1nn[nH]n1,4,x,x,1%,x,-2%
O=C(c1nc(-c2ccccc2)n(-c2ccccc2)n1)N1CCCCCC1,-6,-15%,-4%,3%,70,8.9µM*
CCOC(=O)C1CCCN(c2cc(=O)n(C3CCCCC3)c(=O)[nH]2)C1 (centres undefined),4,x,x,5%,x,u
COC(=O)C(Cc1ccc(O)cc1)NC(=O)c1ccccc1OC (centres undefined),-3,-11%,2%,-4%,-5,28µM*
C=CCn1c(SC2CCOC2=O)nc2scc(C3CC3)c2c1=O (centres undefined),-1,-10%,-2%,-1%,u,u
CC(C)N(C(=O)CSc1nnc(NC(=O)C2CCC2)s1)C(C)C,-11,-11%,7%,-2%,-102*,-3%
O=C(Nc1ccc(N2CCOCC2)cc1N1CCOCC1)c1cccs1,3,-15%,-4%,4%,-4,-3%
